Structures are written as SMILES. Where “and” joins values, the source holds several entries; their conditions need not be identical. Equal entries are not always repeated. Inconclusive results are not listed. Calls of active or inactive are those of the source. Unless noted, cut-off not given; nearly all actives show AC50 up to about 26 µM.

The nature of test [1]: circadian clock period modulators, cell-based, LOPAC library, luminescence reporter (AID 2774; call rule not given here;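 further: values are relative to mean of DMSO wells on each plate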). To be noted: circadian reporter cells, at 7 µM, actives lie on both sides.
Test [2] is described as follows: hESC survival regulators, cell-based (AID 493140; call rule not given here;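 further: cells exposed to compounds for four days before counting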). Particulars: human embryonic stem cell survival screen; stronger effect = higher value.
A short description of test [3]: liver-stage malaria parasite growth inhibition, primary screen, cell-based, HepG2, luciferase luminescence, HepG2 viability (AID 624349; in the data active means parasite load remaining mostly below about 12%, no sharp cut-off; inactive means mostly above about 10%;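 further: 100% = mean of DMSO negative control wells on the same plate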). Particulars: P. berghei liver stage in HepG2, luciferase luminescence, concentration not given here; parasite load remaining: stronger effect = lower value; viability: measured here: HepG2 viability without parasites.
Test [4] deals with Hepatitis C virus NS3 helicase. The experiment in a line: HCV NS3 helicase inhibitors, primary screen, biochemical, fluorescence polarization, LOPAC1280 library (AID 687035; in the data active means inhibition above about 37%). Particulars: Purified HCV NS3 helicase, Cy5-dT15 ssDNA binding fluorescence polarization; stronger effect = higher value; concentration not given here. On the technique in general: Fluorescence polarisation rises when a labelled molecule tumbles more slowly, as on binding a larger partner.

A short description of test [5]: Cy5 fluorescence quenching or enhancement artefacts, artefact control for HCV NS3 helicase inhibitor project, biochemical, LOPAC1280 (AID 687037; call rule not given here). Particulars: Cy5-DNA-NS3h complex fluorescence interference counterscreen.
A short description of test [6]: growth inhibition of DIPG glioma cells, dose response, cell-based, SU-DIPG-XVII, MIPE5.0, CellTiter-Glo, qHTS (AID 1347060).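 On AC50: cells exposed to compound for 48 hours before viability readout.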 Particulars: SU-DIPG-XVII viability, CellTiter-Glo ATP luminescence.
A short description of test [7]: growth inhibition of DIPG glioma cells, dose response, cell-based, SU-DIPG-XIII, MIPE5.0, CellTiter-Glo, qHTS (AID 1347064; cut-off not given, nearly all actives have AC50 up to about 23 µM). Particulars: SU-DIPG-XIII viability, CellTiter-Glo ATP luminescence. (In general: In ATP-based viability assays light output follows the ATP content of the culture.)
The nature of test [8]: JHH-DIPG-1 glioma cell viability, MIPE5.0 library, CellTiter-Glo luminescence, qHTS (AID 1347067).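 Further: cells exposed to compound for 48 hours before readout.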 To be noted: JHH-DIPG-1 glioma viability, CellTiter-Glo ATP luminescence.
Test [9] in a line: sensitizers of A549 cells to miR-34 induction, primary screen, imaging, A549 dox-inducible miR-34, nuclei and caspase counts (AID 1347080;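 active means compounds whose cell count with miR-34 switched on is under 0.7 times the count with it off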). Particulars: A549 miR-34 inducible, Hoechst nuclei count, 48 h.
Test [10] in a line: inhibitors of Cryptococcus chitosan production, flow cytometry, Cibacron Brilliant Red staining (AID 1347148; call rule not given here;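 further: compound exposure lasted three days at 37 degrees C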). To be noted: Cryptococcus neoformans chitosan, stronger effect = lower value; at 10 µM unless noted.
Test [11] in a line: phospholipid biosynthesis inhibitors in animal cells, primary screen, cell-based, LOPAC library, screen 4 (AID 1347384; call rule not given here). Particulars: phospholipid biosynthesis inhibition screen, at 10 µM.
Test [12] can be described thus: viability rescue of complex I mutant cybrids, primary screen, cell-based, galactose medium, ATP luminescence (AID 1645843;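 active means z-score of at least 1.8 in each of two replicates, scored against plate mean and spread of sample wells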;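 further: positive z means more ATP and so rescue of galactose-driven cybrid death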). To be noted: complex I mutant cybrid cells, 72 h, stronger effect = higher value.
A short description of test [13]: SU-DIPG-XXV glioma cell viability, MIPE5.0 library, qHTS (AID 1347068; cut-off not given, nearly all actives have IC50 up to about 30 µM;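 on IC50: cells exposed to compound for 48 hours before viability readout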).
Test [14] in a line: viability loss in pontine glioma line – cell-based, SU-DIPG-XXV, MIPE5.0, CellTiter-Glo, qHTS, dose response (AID 1347065).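 Further: cells exposed to compound for 48 hours before ATP readout.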 Particulars: CellTiter-Glo ATP luminescence.
Test [15] in a line: SU-DIPG-VI glioma cell viability, MIPE4.0 library, CellTiter-Glo luminescence, qHTS (AID 1347066; cut-off not given, nearly all actives have AC50 up to about 30 µM;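 further: cells exposed to compound for 48 hours before readout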). To be noted: CellTiter-Glo ATP luminescence.
The nature of test [16]: survival rescue of mitochondrial mutant cells in low glucose, primary screen, MELAS cybrids, Rieske KO mouse fibroblasts, CellTiter-Glo (AID 1508586;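 active means mean z-score across replicates of 1.96 or higher in either the MELAS or the Rieske mutant cell line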;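 further: z relative to plate mean and SD of compound and empty wells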).
Setting [17] is: stronger effect = lower value, cell number ratio, induced over uninduced.
Where [18] appears, read: measured here: relative caspase fold change +Dox/-Dox.
[19] abbreviates: measured here: total cells with miR-34 induction, stronger effect = lower value.
Where [20] appears, read: measured here: total cells without miR-34 induction.

As usually defined, the viability is a per cent measure of how many cells are alive, often set against a control. The inhibition is the change of the read-out against control, counted positive when it falls. With `O=S(=O)(c1cccc2c(I)cccc12)N1CCCNCC1`, the period change in test [1] was 0.03 h (inactive). Further, the survival in test [2] is 70.8 (inactive). Also, the parasite load remaining in test [3] is 33.8% (inactive). In [3], the viability is 77.3%. The inhibition in test [4] was -1% (inactive). Further, in [5], the fluorescence ratio (interference) is 0.9 (inactive). Besides, the result in [6], in test [7], in [8] and in test [11] was inactive. For the same compound, the fold change was 0.977 (inactive) and 0.963 (inactive) in test [9] (setting [17]); 0.686 and 1.04 in [9] (setting [18]). Besides, the cell count in test [9] (setting [19]) was 7130 and 3010; in test [9] (setting [20]), 7300 and 3130. Moreover, in [10], the fold fluorescence was 13.8 [at 120.1 µM] (inactive). For the same compound, the z-score in test [12] was -0.91 (inactive).
For the compound `CS(=O)(=O)Nc1cc2occ(NC=O)c(=O)c2cc1Oc1ccccc1`, the call in test [6], in [7], in [8] and in test [13] was inactive.
What is called AC50 is the midpoint of the concentration-response curve, whichever way the signal moves. For `COc1ccc(Cl)c(Nc2nc3ccccc3nc2NS(=O)(=O)c2cccc(NC(=O)C(C)(C)N)c2)c1`, the AC50 in test [6] was 14.8 µM (active); in test [14] it was 10.5 µM (active).
With `CONC(=O)Nc1ccc(-c2sc3c(c2CN(C)Cc2ccccc2)c(=O)n(-c2ccccc2)c(=O)n3Cc2c(F)cccc2F)cc1`, the compound was called inactive in [6], in test [7] and in [13].
In the case of `CCc1c(C(=O)NNC(=O)[C@@H](O)c2cc(F)cc(F)c2)ccc(O)c1C`, the result in test [6], in test [14] and in test [8] was inactive.
Take `COc1ccc2[nH]c3c(c2c1)CCN[C@]31CS[C@@H]2c3c(OC(C)=O)c(C)c4c(c3[C@H](COC1=O)N1[C@@H]2[C@H]2c3c(cc(C)c(OC)c3O)C[C@@H]([C@@H]1O)N2C)OCO4`: the AC50 in [6] was 0.000959 µM (active); in test [14], 0.0034 µM (active); in test [8], 0.00135 µM (active).
Consider `O=C(Nc1nccs1)C(c1cc(F)ccc1O)N1Cc2ccccc2C1=O` (configuration not stated), for which the compound was classed as inactive in [6], in [14], in test [8] and in test [13].
As a reminder, the IC50 is the midpoint of a concentration-inhibition curve. Consider `C[C@@H](OC[C@@]1(c2ccccc2)CC[C@]2(CCC(=O)N2)CN1)c1cc(C(F)(F)F)cc(C(F)(F)F)c1`, for which the AC50 is 20.9 µM (active) in test [6], 18.6 µM (active) in test [14] and 14.8 µM (active) in test [8]. In addition, the IC50 in [13] is 20.9 µM (active).
As to `Cc1c(F)cc(C(=O)NC2CC2)cc1-c1c(F)cn2c(C(C)(C)C)nnc2c1F`, the call in test [6], in [14], in test [8] and in test [13] was inactive.
Regarding `COc1cc(-c2cn(C)c(=O)c3cnccc23)c(OC)cc1CN(C)C`, the compound was classed as inactive in [6], in test [14], in [8] and in test [13].
Consider `O=C1NC(=O)[C@@H](c2c[nH]c3ccccc23)[C@H]1c1cn2c3c(cccc13)CCC2`, for which the half-maximal activity concentration (AC50) in test [6] was 0.525 µM (active); in test [14] it was 0.742 µM (active); in [8], 1.66 µM (active).
As to `COc1ccc2[nH]c(C(=O)N3CCC(CC(C)(C)O)CC3)cc2c1`, the outcome in test [6], in test [14] and in [8] was inactive.
As for `Cc1c(NC(=O)c2cc3c(s2)CCCC3)cccc1-c1cn(C)c(=O)c(Nc2ccc(C3C(=O)N(C)CCN3C)cc2)n1` (configuration not stated), the AC50 in test [6] was 23.5 µM (active); in test [14], 18.6 µM (active); in test [8], 18.6 µM (active).
`O=C(Cc1ccccc1)Nc1nnc(CCSCCc2nnc(NC(=O)Cc3ccccc3)s2)s1`: the call in test [6] and in test [13] was inactive. Moreover, the AC50 in [14] was 11.8 µM (active); in [8], 14.8 µM (active).
`NC(=O)[C@H]1CCS[C@@H]2C[C@]3(CCCN3C(=O)Cc3ccc(NC(=O)COc4ccc(Cl)cc4Cl)cc3)C(=O)N12`: the values for the AC50 in test [6], in test [14] and in [8] were 4.17 µM (active), 10.5 µM (active) and 16.6 µM (active), respectively.
Consider `O=c1c(-c2ccc(O)cc2)coc2c([C@@H]3O[C@H](CO)[C@@H](O)[C@H](O)[C@H]3O)c(O)ccc12`, for which the call in test [6], in test [14], in [8] and in test [13] was inactive.
As for `Cc1c(-c2ccnn2C)cc(C(=O)NCc2ccc(S(C)(=O)=O)cn2)c(=O)n1-c1cccc(C(F)(F)F)c1`, the compound was called inactive in test [6], in [14] and in test [8].
On to `C[C@@H]1COCCN1c1cc(-c2ccnn2C)c2ccnc(-c3ccn[nH]3)c2n1`, for which the AC50 is 1.48 µM (active) in test [6], 1.86 µM (active) in test [14] and 5.25 µM (active) in test [8].
As for `Fc1ccc2[nH]ccc2c1-c1nc(N2CCOCC2)c2sc(CN3CCN(CC4CC4)CC3)cc2n1`, the concentration at half-maximal activity (AC50) in test [6] is 20.9 µM (active); in test [14] it was 23.5 µM (active); in test [8] it was 23.5 µM (active).
On to `COc1cc2c(NC3CCN(C)CC3)nc(N3CCCN(C)CC3)nc2cc1OCCCN(C)C`, for which the call in [6], in [14], in [8] and in test [13] was inactive.
In the case of `CC[C@H](NC(=O)[C@H](CS(=O)(=O)CC1CC1)N[C@@H](c1ccc(F)cc1)C(F)(F)F)C(=O)C(=O)NC1CC1`, the result in test [6], in test [14] and in test [8] was inactive.
On to `Cn1c(-c2ccccc2C(F)(F)F)nnc1C12CCC(c3noc(C4CC(F)(F)C4)n3)(CC1)CC2`, for which the compound was classed as inactive in test [6], in [14], in test [8] and in [13].
Turning to `COc1ccc2c(c1)CC[C@@H](CN(C)CC(=O)O)[C@H]2c1ccccc1`, the call in test [6], in [14], in test [15], in [8] and in test [13] was inactive.
Turning to `CO[C@@H]1C(N(C)C(=O)c2ccccc2)C[C@H]2O[C@]1(C)n1c3ccccc3c3c4c(c5c6ccccc6n2c5c31)C(=O)NC4=O` (some centres not stated), the AC50 in [6] and in test [14] was 0.934 µM (active) each time. For the same compound, in test [15], the outcome was inactive.
`O=C([O-])C[O-].[Pt+2]`: the outcome in test [6], in test [14], in [8] and in test [13] was inactive.
Take `CCS(=O)(=O)N1CC(CC#N)(n2cc(-c3ncnc4[nH]ccc34)cn2)C1`: the concentration at half-maximal activity (AC50) in [6] and in [14] was 18.6 µM (active) throughout. Further, the compound was classed as inactive in [15] and in [8]. For the same compound, the fold change in [9] (setting [17]) was 0.973 (inactive); in [9] (setting [18]) it was 0.869. Moreover, the cell count worked out at 8770 in test [9] (setting [19]) and 9020 in test [9] (setting [20]). The z-score in [16] (MELAS cybrid survival, CellTiter-Glo 48 h, stronger effect = higher value) was -0.48 (inactive); in test [16] (Rieske KO mouse fibroblast survival, CellTiter-Glo 72 h) it was 0.0326.
Consider `N=C(N)c1ccc2nc(-c3cc(CC(=O)N[C@@H](CC(=O)O)C(=O)O)cc(-c4cc(S(N)(=O)=O)ccc4O)c3O)[nH]c2c1`, for which the compound was called inactive in [6], in test [14], in test [8] and in test [13].
On to `C[C@H]1CNC(=O)c2cnn3ccc(nc23)N[C@H](C)c2cc(F)ccc2O1`, for which the AC50 was 1.05 µM (active) in [6], 0.934 µM (active) in test [14] and 1.48 µM (active) in test [8]. For the same compound, in test [13], the IC50 is 2.95 µM (active).
In the same order, the values of `C=CC(=O)Nc1cccc(C)c1Nc1ncc2cc(-c3c(Cl)c(OC)cc(OC)c3Cl)ccc2n1` are 14.8 µM (active), 9.34 µM (active), 13.2 µM (active) and 9.34 µM (active).
On to `CCCS(=O)(=O)c1nc(NC2CC2)cc(-c2ccc3c(ccn3C3CC(C)(C)NC(C)(C)C3)c2)n1`, for which the figures for the AC50 in test [6], in test [14] and in [8] were 3.93 µM (active), 2.78 µM (active) and 2.78 µM (active), respectively. The IC50 in test [13] was 3.12 µM (active).
Turning to `CCN(C)S(=O)(=O)Nc1ccc(F)c(C(=O)c2c[nH]c3ncc(-c4cnc(C5CC5)nc4)cc23)c1F`, the AC50 in [6] was 14.8 µM (active); in test [14], 7.42 µM (active); in test [8] it was 16.6 µM (active). In addition, the IC50 in [13] is 16.6 µM (active).
Regarding `COc1ccc(S(=O)(=O)N[C@@H](CNc2nc(C)nc(N3CCC(c4ccc5c(n4)NCCC5)CC3)c2C)C(=O)O)cc1`, the call in [6], in [14], in [8] and in [13] was inactive.
In the case of `Cc1cc(C)c(S(=O)(=O)N(CCc2cccc(Br)c2)Cc2ccc(-c3cccc(S(C)(=O)=O)c3)cc2)c(C)c1`, the call in [6], in [14], in test [8] and in [13] was inactive.

For the origin of these results see PubChem BioAssay.
